Reference: PubChem BioAssay AID1159580 (chemical genetic matrix, 2015)
Several values for one entry are separate records, joined by “and”; a condition that tells them apart may be missing. Equal values may be shown once. The campaign covered roughly 5,500 compounds. About 2,000 (36%) were called active. Another 18% or so got no clear call; they are omitted. Rule as the data show it: active = normalized growth mostly below about 0.91 (no sharp cut-off); inconclusive = no clear call, values can overlap the other calls; inactive = mostly above about 0.92. Some of the results follow.

Assay: chemical genetic growth profiling, strain panel (AID 1159580);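 also: tested at 20 µM; growth read once vehicle control cultures reached saturation at 30 °C; 1 = growth at the plate median or of vehicle wells; lower values mean less growth of the strain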
Settings: growth OD

Measured: normalized growth

CN(C)C(=O)Oc1cccc([N+](C)(C)C)c1
inactive: S. cerevisiae deletion strains, locus YJR075W, strain HOC1, hits give low values 1.02 | S. cerevisiae deletion strains, locus YKL009W, strain mrt4, hits give low values 0.969 | S. cerevisiae deletion strains, locus YKL068W, hits give low values 0.988 | S. cerevisiae deletion strains, locus YKL085W, strain MDH1 (second series), hits give low values 0.985 | S. cerevisiae deletion strains, locus YKL085W, strain MDH1, hits give low values 0.985 | S. cerevisiae deletion strains, locus YKL160W, strain elf1, hits give low values 0.996 | S. cerevisiae deletion strains, locus YKL190W, strain CNB1, hits give low values 1 | S. cerevisiae deletion strains, locus YKR001C, strain vps1, hits give low values 0.983 | S. cerevisiae deletion strains, locus YKR026C, strain gcn3, hits give low values 0.984 | S. cerevisiae deletion strains, locus YKR091W, strain srl3, hits give low values 0.995 | S. cerevisiae deletion strains, locus YLL001W, strain dnm1, hits give low values 0.988 | S. cerevisiae deletion strains, locus YLL026W, hits give low values 1 | S. cerevisiae deletion strains, locus YLL041C, strain sdh2, hits give low values 1.01 | S. cerevisiae deletion strains, locus YLR027C, strain aat2, hits give low values 0.984 | S. cerevisiae deletion strains, locus YLR039C, strain RIC1, hits give low values 0.985 | S. cerevisiae deletion strains, locus YLR058C, strain SHM2, hits give low values 0.996 | S. cerevisiae deletion strains, locus YLR102C, strain apc9, hits give low values 0.995 | S. cerevisiae deletion strains, locus YLR113W, strain HOG1, hits give low values 0.989 | S. cerevisiae deletion strains, locus YLR221C, strain rsa3, hits give low values 0.99 | S. cerevisiae deletion strains, locus YLR258W, strain gsy2, hits give low values 1 | S. cerevisiae deletion strains, locus YLR262C, strain YPT6 (second series), hits give low values 1 | S. cerevisiae deletion strains, locus YLR262C, strain YPT6, hits give low values 1.02 | S. cerevisiae deletion strains, locus YLR268W, strain sec22, hits give low values 0.956 | S. cerevisiae deletion strains, locus YLR320W, strain mms22, hits give low values 0.996 | S. cerevisiae deletion strains, locus YLR330W, strain CHS5, hits give low values 0.982 | S. cerevisiae deletion strains, locus YLR342W, strain FKS1 (second series), hits give low values 0.998 | S. cerevisiae deletion strains, locus YLR342W, strain FKS1, hits give low values 1.01 | S. cerevisiae deletion strains, locus YLR357W, strain rsc2, hits give low values 0.964 | S. cerevisiae deletion strains, locus YLR370C, strain arc18, hits give low values 1 | S. cerevisiae deletion strains, locus YLR371W, strain rom2, hits give low values 0.983 | S. cerevisiae deletion strains, locus YLR384C, strain iki3, hits give low values 1 | S. cerevisiae deletion strains, locus YLR418C, strain cdc73, hits give low values 0.972 | S. cerevisiae deletion strains, locus YML016C, strain PPZ1, hits give low values 0.987 | S. cerevisiae deletion strains, locus YML032C, strain rad52, hits give low values 0.982 | S. cerevisiae deletion strains, locus YML120C, strain ndi1, hits give low values 0.999 | S. cerevisiae deletion strains, locus YML124C, strain tub3, hits give low values 0.984 | S. cerevisiae deletion strains, locus YMR058W, strain fet3, hits give low values 1.01 | S. cerevisiae deletion strains, locus YMR078C, strain ctf18, hits give low values 0.984 | S. cerevisiae deletion strains, locus YMR125W, strain sto1, hits give low values 0.976 | S. cerevisiae deletion strains, locus YMR129W, hits give low values 0.997 | S. cerevisiae deletion strains, locus YMR205C, strain PFK2, hits give low values 0.994 | S. cerevisiae deletion strains, locus YMR223W, strain ubp8, hits give low values 0.995 | S. cerevisiae deletion strains, locus YMR231W, strain pep5, hits give low values 0.999 | S. cerevisiae deletion strains, locus YMR263W, strain SAP30, hits give low values 0.996 and 1.01 | S. cerevisiae deletion strains, locus YMR307W, strain GAS1, hits give low values 0.984 and 1.02 | S. cerevisiae deletion strains, locus YNL067W, strain RPL9B, hits give low values 1.01 | S. cerevisiae deletion strains, locus YNL071W, strain lat1, hits give low values 1.01 | S. cerevisiae deletion strains, locus YNL153C, strain GIM3, hits give low values 1.01 | S. cerevisiae deletion strains, locus YNL175C, strain NOP13, hits give low values 1.01 | S. cerevisiae deletion strains, locus YNL183C, strain NPR1, hits give low values 0.953 | S. cerevisiae deletion strains, locus YNL197C, strain WHI3, hits give low values 1.02 | S. cerevisiae deletion strains, locus YNL209W, strain ssb2, hits give low values 0.994 | S. cerevisiae deletion strains, locus YNL224C, strain SQS1, hits give low values 1 | S. cerevisiae deletion strains, locus YNL233W, strain BNI4, hits give low values 0.988 | S. cerevisiae deletion strains, locus YNL248C, strain rpa49, hits give low values 0.99 | S. cerevisiae deletion strains, locus YNL250W, strain rad50, hits give low values 0.978 | S. cerevisiae deletion strains, locus YNL271C, strain bni1, hits give low values 0.983 | S. cerevisiae deletion strains, locus YNL298W, strain CLA4, hits give low values 0.979 | S. cerevisiae deletion strains, locus YNL307C, strain MCK1, hits give low values 0.982 | S. cerevisiae deletion strains, locus YNL322C, strain KRE1 (second series), hits give low values 0.989 | S. cerevisiae deletion strains, locus YNR049C, strain mso1, hits give low values 0.98 | S. cerevisiae deletion strains, locus YNR052C, strain pop2, hits give low values 0.982 | S. cerevisiae deletion strains, locus YOL006C, strain TOP1, hits give low values 1.03 | S. cerevisiae deletion strains, locus YOL012C, strain htz1 1.09 | S. cerevisiae deletion strains, locus YOL147C, strain pex11, hits give low values 0.985 | S. cerevisiae deletion strains, locus YOR001W, strain rrp6, hits give low values 0.989 | S. cerevisiae deletion strains, locus YOR061W, strain CKA2, hits give low values 0.987 | S. cerevisiae deletion strains, locus YOR069W, strain VPS5, hits give low values 0.986 | S. cerevisiae deletion strains, locus YOR070C, strain gyp1, hits give low values 1 | S. cerevisiae deletion strains, locus YOR080W, strain dia2, hits give low values 0.996 | S. cerevisiae deletion strains, locus YOR083W, strain WHI5 (second series), hits give low values 1.01 | S. cerevisiae deletion strains, locus YOR083W, strain WHI5, hits give low values 0.998 | S. cerevisiae deletion strains, locus YOR106W, strain vam3, hits give low values 0.998 | S. cerevisiae deletion strains, locus YOR136W, strain idh2, hits give low values 0.992 | S. cerevisiae deletion strains, locus YOR144C, strain elg1, hits give low values 0.994 | S. cerevisiae deletion strains, locus YOR184W, strain ser1, hits give low values 0.99 | S. cerevisiae deletion strains, locus YOR231W, strain MKK1, hits give low values 1.02 | S. cerevisiae deletion strains, locus YOR265W, strain rbl2, hits give low values 0.996 | S. cerevisiae deletion strains, locus YOR270C, strain vph1, hits give low values 1.03 | S. cerevisiae deletion strains, locus YOR290C, strain snf2, hits give low values 1.01 | S. cerevisiae deletion strains, locus YOR316C, strain cot1, hits give low values 0.994 | S. cerevisiae deletion strains, locus YPL051W, strain arl3, hits give low values 1 | S. cerevisiae deletion strains, locus YPL055C, strain LGE1, hits give low values 1.02 | S. cerevisiae deletion strains, locus YPL078C, strain atp4, hits give low values 0.994 | S. cerevisiae deletion strains, locus YPL106C, strain sse1, hits give low values 0.973 | S. cerevisiae deletion strains, locus YPL240C, strain hsp82, hits give low values 1 | S. cerevisiae deletion strains, locus YPL241C, strain CIN2, hits give low values 1 | S. cerevisiae deletion strains, locus YPL256C, strain CLN2, hits give low values 0.986 | S. cerevisiae deletion strains, locus YPR119W, strain clb2, hits give low values 0.995 | S. cerevisiae deletion strains, locus YPR141C, strain kar3, hits give low values 0.978 | S. cerevisiae deletion strains, locus YPR163C, strain tif3, hits give low values 0.984 | S. cerevisiae deletion strains, locus YPR167C, strain met16, hits give low values 0.984 | S. cerevisiae deletion strains, strain wtn01, hits give low values 0.964 | S. cerevisiae strains, strain wild type, hits give low values 1.01
